# Bioassay records (PubChem)
# A selection: hits, their analogues and other compounds. The true share with any hit is near 5.3%.
# HP1b binding inh: HTS for Inhibitors of HP1-beta Chromodomain Interactions with Methylated Histone Tails; Potency, µM (series often up to 114 µM), most hits filed as inhibitors; AlphaScreen HP1-beta / biotin-H3K9me3 peptide binding; Chromobox protein homolog 1 (Homo sapiens), P83916; actives 0.56% (n = 390,000); also: nearly all actives have a fitted effect of over 70% in size
#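 Compound inhibition of the preformed complex between 50 nM HP1-beta and 50 nM biotinylated H3K9me3 peptide was read by AlphaScreen. Buffer was PBS pH 7.4 with 0.01% Tween-20. Incubations ran 30 min at room temperature, with 10 ug/mL donor/acceptor beads.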
# BAZ2B inh: qHTS Assay for Inhibitors of BAZ2B | AID 504333, 2011 | actives 4.4% (n = 360,000) | Potency, µM (series often up to 114 µM), actives largely listed as inhibitors | AlphaScreen BAZ2B-H3K14Ac peptide displacement; also: nearly all actives have a fitted effect of over 60% in size
#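 Compounds, titrated to a top concentration of 110 uM, were incubated 30 min at room temperature with preformed BAZ2B/acetyl-K14 H3 peptide complex (50 nM each). Proximity signal was measured by AlphaScreen after 20 min with beads.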
# CtBP-E1A blk: qHTS Assay for Inhibitors of the CtBP/E1A Interaction; CtBP / adenovirus E1A interaction (AlphaScreen); actives 0.49% (n = 340,000); AlphaScreen GST-E1A/His-CtBP binding, 1536-well; active compounds read low; activity change, % (no concentration beside the values); in the data active = activity change below about -65%; inconclusive = mostly about -30% to -63%
#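 Steps: dispense buffer (Tris pH 8.0, NaCl 300 mM, TCEP 1 mM, BSA, Tween 20); add 5X protein mix (GST-E1A, His-CtBP, 125 nM each); pin 23 nL compound; 2 h at 37 °C, dark; add 5X beads (50 ug/mL); 1 h; read.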
# JMJD2A Tudor: qHTS Assay for Inhibitors of JMJD2A-Tudor Domain | AlphaScreen JMJD2A-Tudor / H3K4me3 peptide binding | Potency, µM (titrated, usually from 114 µM), hits mostly inhibitors | AID 504339, 2011 | actives 4.4% (n = 390,000) | Lysine-specific demethylase 4A (Homo sapiens), O75164; also: nearly all actives have a fitted effect of over 50% in size
# Six1-Eya2 inh: qHTS Assay for Inhibitors of the Six1/Eya2 Interaction | AID 651725, 2012 | actives 0.56% (n = 360,000) | AlphaScreen GST-Six1/His-Eya2 binding, biochemical; active compounds read low | Homeobox protein SIX1 (Homo sapiens) + Protein phosphatase EYA2 (Homo sapiens), … | activity change, % (concentration not given with the values); in the data active = activity change below about -65%; inconclusive = mostly about -30% to -63%
# Target sequence (O00167 whole entry, looked up): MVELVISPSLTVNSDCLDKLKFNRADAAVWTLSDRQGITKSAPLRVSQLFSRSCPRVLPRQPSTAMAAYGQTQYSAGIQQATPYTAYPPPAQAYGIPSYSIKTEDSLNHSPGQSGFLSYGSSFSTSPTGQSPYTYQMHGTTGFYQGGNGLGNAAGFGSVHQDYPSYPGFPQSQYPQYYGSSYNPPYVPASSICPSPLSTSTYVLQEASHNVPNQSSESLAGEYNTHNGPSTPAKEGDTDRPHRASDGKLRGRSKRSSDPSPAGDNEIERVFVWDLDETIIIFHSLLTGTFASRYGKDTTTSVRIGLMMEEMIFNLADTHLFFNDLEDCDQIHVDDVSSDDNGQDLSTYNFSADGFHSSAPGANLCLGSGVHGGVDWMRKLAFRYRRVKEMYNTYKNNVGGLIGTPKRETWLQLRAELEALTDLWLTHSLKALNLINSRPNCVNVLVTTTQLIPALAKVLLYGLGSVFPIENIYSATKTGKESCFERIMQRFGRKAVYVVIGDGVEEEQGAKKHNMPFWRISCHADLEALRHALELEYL
# Target sequence (Q15475 whole entry, looked up): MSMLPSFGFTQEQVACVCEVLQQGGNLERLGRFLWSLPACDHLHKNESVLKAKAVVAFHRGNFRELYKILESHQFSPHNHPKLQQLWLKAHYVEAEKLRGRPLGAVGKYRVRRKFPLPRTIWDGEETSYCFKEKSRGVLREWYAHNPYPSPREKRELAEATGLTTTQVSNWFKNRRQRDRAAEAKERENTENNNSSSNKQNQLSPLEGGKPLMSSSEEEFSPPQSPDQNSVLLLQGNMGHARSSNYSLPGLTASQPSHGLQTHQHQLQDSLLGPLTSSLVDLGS
#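 GST-Six1 + His-Eya2 (5X stock: 250/500 nM); Tris pH 8.0, 300 mM NaCl, 0.05% BSA, 0.02% Tween 20; GSH donor/Ni acceptor beads; 1 h 37 °C dark; AlphaScreen readout.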
# TDP1 block: qHTS Assay for Inhibitors of Tyrosyl-DNA Phosphodiesterase (TDP1); Potency, µM (doses to about 130 µM), usual class: inhibitors; AID 485290, 2010; Tyrosyl-DNA phosphodiesterase 1 (Homo sapiens), Q9NUW8; actives 0.28% (n = 350,000); recombinant TDP1, AlphaScreen DNA substrate cleavage; also: nearly all actives have a fitted effect of over 40% in size
#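 Signal: AlphaScreen proximity between streptavidin donor and anti-FITC acceptor beads on intact substrate. Reaction: Tdp1 1 nM, substrate 15 nM final, 5 min RT after 15 min compound preincubation.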
# Numbers stand for hits; n = inactive; u = inconclusive; x = no result shown; ! = not confirmed by another sample; [ ] = remark or other dose. Unless noted, calls follow the shape of the dose curve; as a rule, active = well fitted inhibition curve with a large enough effect; inconclusive = small, poorly fitted or top-dose-only effect; inactive = no such curve, though single readings can be large or run the other way.
SMILES,HP1b binding inh,BAZ2B inh,CtBP-E1A blk,JMJD2A Tudor,Six1-Eya2 inh,TDP1 block
O=c1[nH]c2ccccc2c(O)c1O,u,n,n,50µM,n,n
N#CN=c1snc(-c2ccccc2)n1-c1ccc(Cl)cc1,n,x,x,n,x,x
CCOC(=O)C(O)(NC(=O)c1cccnc1)C(F)(F)F (stereo unspecified),n,n,n,n,n,n
Cc1ccccc1CN1CCN(S(C)(=O)=O)CC1,n,n,n,n,n,n
O=c1oc2ccccc2c(O)c1Sc1c(O)c2ccccc2oc1=O,n,x,-83,u,-74,x
COc1cc(C)ccc1OCCSc1nc2ccc(NC(=O)c3ccc(F)cc3)cc2s1,n,n,x,n,x,n
CC(=O)Nc1cccc(/C(C)=N/Nc2ccc(S(=O)(=O)Nc3ccccc3C(=O)O)cc2[N+](=O)[O-])c1,u,x,n,35.5µM,n,x
CC(C)(C)C1=Nn2c(nnc2-c2ccco2)SC1,u,n,n,n,n,n
COc1cc2[nH]c(=S)nc(NCCc3ccc(C)cc3)c2cc1OC,n,n,-86.8,u,u,n
O=C(Nc1ccccc1C(F)(F)F)c1cc2nc(-c3ccccc3)cc(-c3ccccc3)n2n1,n,n,x,n,x,n[12.3 µM]
C/C(=N/NC(=O)c1ccncc1)c1cc2ccc(O)cc2oc1=O,n,79µM,n,n,-85,n
Cc1ccc2ncccc2c1,n,n,n,n,n,n
CCCCOc1ccc(C(=O)N(Cc2ccc(N(C)C)cc2)Cc2ccco2)cc1,u,10µM,x,20µM,x,n
CCOc1ccc(C(=O)Nc2nnc(S(=O)(=O)Nc3ccccc3)s2)cc1,n,n,x,u,x,n
O=C(NCc1cc([N+](=O)[O-])ccc1O)c1cccc(NS(=O)(=O)c2ccccc2)c1,n,n,-89.0,n,-82.7,n
COC(=O)c1scc(-c2ccc(C)cc2)c1S(=O)(=O)Nc1ccc(OC(F)(F)F)cc1,n,n,x,n,x,n
Cc1ccc(NC(=O)CSc2nc(NS(=O)(=O)c3ccccc3)cc(=O)[nH]2)cc1,n,u,n,50µM,u,28µM
COc1cc(/C=C2\C(=O)ON=C2c2ccccc2)cc(Cl)c1O,45µM,45µM,n,22µM,n,n
Cc1cc(C)cc(-n2ccnc(NCCc3ccccc3)c2=O)c1,n,n,x,n,x,n
OC[C@@H]1[C@@H](c2ccc(Cl)cc2)C(c2ccccc2)=NN1c1ccccc1,n,x,n,n,n,u
O=C1N=C(N2CCOCC2)SC1=Cc1ccco1,n,x,n,n,n,x
CN1/C(=C/c2cccc[n+]2CCO)Sc2ccccc21,n,56.2µM,n,u,n,x
Cc1ccc(-c2csc(NC(=O)c3ccccc3F)c2C(=O)O)cc1,n,n,x,n,-70,x
Cc1nn(C)c2c1c(C(F)(F)F)cc(=O)n2C(C)C(=O)N1CCN(c2ccccc2)CC1 (stereo unspecified),n,n,x,n,x,n
C/C(=N\Nc1nc2ccccc2[nH]1)c1ccc2c(c1)OCCO2,u,32µM,n,50µM,n,n
SMILES,HP1b binding inh,BAZ2B inh,CtBP-E1A blk,JMJD2A Tudor,Six1-Eya2 inh,TDP1 block
CCN1C(=NCC(C)C)N[C@@H](c2cccc(C(F)(F)F)c2)C(C(=O)OC)=C1C,n,u,n,17.8µM,n,x
Cc1cc(C)c2c(=O)n(CC(=O)NC3CCCC3)sc2n1,8.9µM,79µM,n,2.2µM,n,x
CCn1cc2nc(SCc3ccccc3F)n(Cc3ccc(C)cc3)c(=O)c2n1,n,n,x,n,x,n
COC(=O)c1ccc(OCCN2CCCCCC2)cc1,n,u,n,n,n,n
COc1ccc(Cn2c(SCC(=O)NCc3ccc(Cl)cc3)nc3ccsc3c2=O)cc1,n,n,x,n,x,n
CCCCNC(=O)c1ccc2c(c1)NC(=O)C(CS(=O)(=O)Cc1cccc(C)c1)N2 (stereo unspecified),n,n,x,n,x,n
Cc1ccc(-c2nc3sc(CCNS(=O)(=O)c4cc(F)ccc4F)c(C)n3n2)cc1,n,n,x,n,x,n
COc1ccc(N2CCN(S(=O)(=O)c3ccc(OC)cc3)CC2)cc1,u,u,n,u,n,n
CCCCCCCCCCCCC(=O)N1CCCC[C@H]1CNC(=O)[C@@H](N)CCCCN,x,x,x,x,x,n
Cc1ccc(C2=NN=C(NC(=O)CSc3nncn3C)SC2)cc1,35µM,n,n,u,u,n
O=C(O)CCCC/C=C\C[C@@H](O)/C=C/C=C/C=C\[C@@H](O)CCCC(=O)O,x,x,x,x,x,n
C=CCc1ccccc1OCCCCN1CCCC1,u,50.1µM,n,10µM,n,n
CCCOc1ccc(CN(CCO)CCO)cc1[N+](=O)[O-],n,n,n,n,n,n
Cn1c(=O)n(C)c2cc3[nH]cnc3cc21,n,u,n,n,n,x
COc1ccc(-c2sc(Nc3ccccc3)n[n+]2-c2ccc(F)cc2)cc1Br,n,n,n,u,n,x
O=C1c2sc3nc4n(c(=O)c3c2CCC1Br)CCCCC4 (stereo unspecified),u,50.1µM,n,7.94µM,n,x
O=C(NC(=S)N1CCN(Cc2ccc3c(c2)OCO3)CC1)c1cccc(Br)c1,n,25µM,n,u,u,n
COc1ccccc1CNC(=O)c1ccc2c(c1)CCN2S(=O)(=O)c1ccc(Cl)cc1,n,n,x,n,x,n
C=CCc1ccc(OCCCNC2CCCC2)c(OC)c1,u,x,n,79.4µM,n,x
COc1ccc(Cn2ncc3c4sc(C)cc4n(C)c3c2=O)cc1F,x,x,x,n,x,n
CN1CCN(/N=C/c2ccc(N(C)c3ccccc3)cc2)CC1,n,35µM,n,n,n,n
COC(=O)c1cccc(CSc2nc(-c3ccccc3)c(C#N)c(=O)[nH]2)c1,n,n,n,n,n,x
COc1ccc(Nc2c(-c3ccco3)nc3ccc(C)cn23)cc1,n,n,n,n,n,n
Cc1cs/c(=N\N=C\c2cccc([N+](=O)[O-])c2)n1Cc1ccco1,n,n,n,n,n,n
S=c1[nH]nc(-c2ccco2)n1/N=C/c1cccc(Cl)c1,n,n,n,79µM,n,n
SMILES,HP1b binding inh,BAZ2B inh,CtBP-E1A blk,JMJD2A Tudor,Six1-Eya2 inh,TDP1 block
Oc1ccc(N2CCN(Cc3nc4ccccc4[nH]3)CC2)cc1,u,n,n,50µM,n,n
O=C(O)CCc1ccc(-c2ccc(Cl)cc2)n1-c1cccc(C(F)(F)F)c1,n,35µM,x,u,x,x
CCC(CO)Nc1ncnc2c1cnn2-c1ccc(C)cc1 (stereo unspecified),n,n,x,n,x,n
CC(C)=CCC/C(C)=C/CO/N=C1/C[C@@H](O)[C@@H](O)[C@@H]2[C@@H]3C(=O)N(c4cccc(Oc5ccccc5)c4)C(=O)[C@H]3CC[C@@H]12,x,x,x,x,x,n[21 µM]
NC(=O)c1ccc2c(=O)n3c(-c4cc(Cl)c(N)c(Cl)c4)csc3nc2c1,n,u,-76,71µM,-75,79µM
O=C(CC1C(=O)NCCN1Cc1ccc(F)cc1)NCCN1CCCc2ccccc21 (stereo unspecified),n,79µM,x,u,n,n
